Sampled rows, rich in hits. Any-hit rate of the full collection: about 13%.
PK Bst – modulators of Bacillus stearothermophilus pyruvate kinase | purified pyruvate kinase, luminescence ATP production; ribose 5-phosphate activator present at AC10 | AID 361 | 51,000 compounds, 1.2% hits | Potency, µM; in the data active = potency below about 11 µM; inconclusive = mostly about 12 µM to 25 µM;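 the screen sought inhibitors and activators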;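 also: potency is read from the fitted curve at half-maximal effect; scaled between full activation by ribose 5 phosphate and full inhibition by luteolin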
HADH2 inhib – blocks human hydroxyacyl-CoA dehydrogenase type II. Q99714. recombinant HADH2, NADH fluorescence, beta-hydroxybutyryl-CoA. Potency, µM (top dose mostly 57.1 µM), without a hit: at the top dose activity change, negative = inhibition, actives largely listed as inhibitors. 73,000 compounds, 3.4% hits; also: potency is read from the fitted curve at half-maximal effect; % is scaled to controls: 0 for no effect and ±100 for the full control effect; nearly all actives have a fitted effect of over 60% in size
Target sequence (Q99714 whole entry, looked up, one chain of several): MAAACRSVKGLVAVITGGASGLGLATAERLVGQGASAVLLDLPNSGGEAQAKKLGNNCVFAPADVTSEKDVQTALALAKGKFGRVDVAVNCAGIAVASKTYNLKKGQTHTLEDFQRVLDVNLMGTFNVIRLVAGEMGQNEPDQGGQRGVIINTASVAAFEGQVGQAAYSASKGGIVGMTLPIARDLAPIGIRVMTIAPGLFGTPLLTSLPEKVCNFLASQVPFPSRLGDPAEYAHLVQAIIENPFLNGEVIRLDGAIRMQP
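Buffer 100 mM Tris-HCl pH 9.0/0.01% Tween-20; HADH2 20 nM; NAD+ 1 mM; beta-hydroxybutyryl-CoA 90 uM (all final). 15 min cpd preincubation, RT.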
4MU fluor – compounds fluorescent in 4-MU spectral region. 59,000 compounds, 11% hits. AID 589. compound autofluorescence, 340/450 nm, 4-MU equivalents; stronger effect = higher value. max dye-equivalent concentration, M; in the data active = max dye-equivalent concentration above about 10 nM; inconclusive = mostly about 1.1 nM to 9.6 nM
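Intrinsic fluorescence at 340/450 nm (ex/em) was read after 15 min at room temperature in pH 8.0, 100 mM Tris. Each compound concentration expressed as 4-MU-equivalent concentration from a six-point 4-MU standard series on each plate.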
A350 fluor – A350 region autofluorescence. max dye-equivalent concentration, M. 59,000 compounds, 11% hits. Compound autofluorescence, 340/450 nm, Alexa 350 dye-equivalents; stronger effect = higher value. AID 590; in the data active = max dye-equivalent concentration above about 10 nM; inconclusive = mostly about 1.1 nM to 9.6 nM
HSD17B inh – blocks hydroxysteroid 17-beta dehydrogenase activity; Potency, µM (doses to about 57.1 µM), for inactives: at the highest dose activity change, negative = inhibition, actives largely listed as inhibitors; recombinant HSD17B10, NADH fluorescence kinetic; Q99714; 75,000 compounds, 7.6% hits; AID 893;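 also: the protocol describes HADH2 (HSD17B10) and not the HSD17B4 of the title; potency is read from the fitted curve at half-maximal effect; % is scaled to controls: 0 for no effect and ±100 for the full control effect; nearly all actives have a fitted effect of over 70% in size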
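20 nM HADH2, pH 9.0 Tris/Tween; cpd preinc 15 min RT; start w/ 1 mM NAD+ + 90 uM b-hydroxybutyryl-CoA; kinetic fluor ex360/em450 q30s x 4 min; delta last-first.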
AID923 – qHTS Assay for Allosteric/Competitive Inhibitors of Caspase-1: Spectroscopic Profiling in AFC Spectral Region. compound fluorescence, AFC spectral region (405/520 nm). Potency, µM (top dose mostly 57.5 µM), for the others: at the top dose fluorescence increase, actives largely listed as activators. 75,000 compounds, 1.1% hits. AID 923, 2007; also: potency is read from the fitted curve at half-maximal effect; 0% is about no effect
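Compound autofluorescence profiled at 405 nm ex/520 nm em during kinetic caspase 1 run (50 nM enzyme, 5 uM Ac-WEHD-AFC, HEPES pH 7.5, 10 mM DTT). Titration up to 57 uM; baseline from regression intercept, normalized to AFC standard curve.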
Active calls of the source: *; i = inactive; ? = inconclusive; . = not tested or not shown; [ ] = remark or other dose. Unless noted, calls follow the shape of the dose curve; as a rule, active = well fitted curve in the direction sought with a large enough effect; inconclusive = small, poorly fitted or top-dose-only effect, or another doubt; inactive = no such curve, though single readings can be large; an effect the other way counts as inactive or inconclusive.

SMILES	PK Bst	HADH2 inhib	4MU fluor	A350 fluor	HSD17B inh	AID923
FC(F)(F)c1ccccc1-c1cncnc1NCCc1cnc[nH]1	.	0.5%	i	i	-2.8%	-1.7%
COc1ccc(CNc2nc(-c3cccnc3)nn2C(=O)c2cccs2)cc1	.	?	2.49e-08M*	1.55e-08M*	?	3.3%
CCOc1cc(C)nc(N2CCCC(C(=O)NCc3ccccc3F)C2)n1 (centres undefined)	>57	5.6%	i	i	1.0%	2.6%
Nc1nc2c3ccccc3nc(C3CC3)n2n1	?	-5.7%	i	i	?	1.4%
CCC(C)(C)NC(=O)CN(C(=O)c1snc(C(N)=O)c1N)c1ccc2c(c1)OCCO2	>11.4	9.1%	?	?	-3.1%	-2.2%
C=CC[C@@H](C(=O)O)c1ccccc1	.	-0.3%[11.4 µM]	i	i	8.8%[11.4 µM]	-1.7%[11.5 µM]
CC(=O)c1cnc2cc(-c3ccccc3)nn2c1C	.	12.7%	.	.	31.6µM*	5.2%
O=C(CSc1n[nH]c(-c2ccc(S(=O)(=O)NC3CCCCC3)cc2)n1)N1CCCC1	>57	25.1µM*	i	?	25.1µM*	0.4%
Clc1ccccc1-c1nc(NC2CCNCC2)c2ccccc2n1	.	-4.5%	i	i	2.2%	5.9%
Cc1nc(N)nc2ccccc12	.	20.0%[11.4 µM]	5.05e-07M*	4.82e-07M*	3.16µM*	-5.9%[11.5 µM]
COC(=O)N1[C@H](C)C=C[C@]1(Cc1ccccc1)C(=O)NCCCNc1ncc(C(F)(F)F)cc1Cl	.	-12.2%	.	.	-19.5%	-1.0%
COc1ccc(N2CCN(C(=O)c3ccc(C)c(Cl)c3)CC2)cc1	6.38*	6.1%	i	i	7.8%	-1.4%
Cc1ccc(NC(=O)c2ccc3ccccc3n2)nc1	6.87*	-3.5%	i	i	-9.9%	-0.9%
O=C(/C=C/c1ccccc1)c1cccs1	.	.	.	.	-16.3%	-3.7%
CN(C(=O)c1ccccc1)c1nc2ccccc2s1	8.47*	-11.9%	i	i	2.3%	-0.7%
O=C(CN1CCN(c2ncc(C(F)(F)F)cc2Cl)CC1)NC(=O)NCc1ccccc1	>57	-1.1%	?	2.4e-08M*	-1.1%	0.3%
CCOc1ccc2[nH]c(=O)c(CN(CCO)C(=O)c3ccccc3F)cc2c1	>57	14.5%	5.18e-07M*	7.73e-07M*	31.6µM*	-1.9%
CCOC(=O)c1nn(-c2cc(C(=O)OC)cc(C(=O)OC)c2)cc1O	>57	10.7%	i	i	4.5%	0.3%
c1ccccc1	.	0.6%	.	.	-3.7%	3.9%
CCOC(=O)C1CCN(C(=O)Cn2cc(C(=O)C3CC3)c3ccccc32)CC1	>57	11.2%	i	i	14.5%	0.7%
C=CCNC(=O)NS(=O)(=O)c1ccc(C)cc1	>57	12.0%	i	i	13.1%	0.3%
CCOC(=O)C1CCCN(C(=O)c2cc3c(=O)n(C)c4ccccc4c3n2C)C1 (centres undefined)	.	-19.0%	.	.	5.8%	-1.7%
CC(=O)OCC(=O)[C@@]1(O)CC[C@@H]2[C@@H]3CCC4=CC(=O)CC[C@@]4(C)[C@H]3C(=O)C[C@]21C	.	-14.7%	i	i	.	.
CCOc1ccc2[nH]c(=O)c(CN(CC3COCCO3)C(=O)C3CC3)cc2c1 (centres undefined)	>57	10.5%	3.89e-07M*	6.34e-07M*	3.98µM*	3.6%
CC(C)Cn1cc(C(=O)NCCCN2CCCC2=O)c2c3ccccc3n(C)c2c1=O	>57	29.9%	4.41e-07M*	4.73e-07M*	25.1µM*	0.6%
SMILES	PK Bst	HADH2 inhib	4MU fluor	A350 fluor	HSD17B inh	AID923
COCCNc1nc(C)nc2c1nc(-c1ccccc1)n2CCN1CCCC1	.	2.5%	.	.	25.1µM*	0.6%
CCn1c(CSc2nc3ccccc3s2)nc2ccccc21	.	?	.	.	25.1µM*	16.9%
COc1ccc(CN2C(=O)[C@@H]3C(c4ccc(F)cc4)=NO[C@@H]3C2=O)cc1	>57	0.4%	i	i	-1.8%	-1.4%
COc1ccc(Oc2ncc3ncc(=O)n(C[C@H]4CCCO4)c3n2)cc1	.	-4.6%	i	i	-21.8%	-0.6%
CCOC(=O)C1CCCN(CC(=O)/C=C2/N(C)c3ccccc3C2(C)C)C1 (centres undefined)	>57	-9.0%	1.15e-07M*	1.07e-07M*	-16.8%	1.1%
C[C@@]12CCC(O)C[C@H]1CCc1ccccc12 (some centres undefined)	.	.	.	.	1.1%	-2.0%
COC(=O)Cn1ncc2c3ccccc3n(C)c2c1=O	.	-11.2%	.	.	?	0.9%
CCCCSc1c(C)c2cc3c(cc2[nH]c1=O)OCO3	>57	6.4%	6.9e-08M*	8.52e-08M*	15.8µM*	-0.5%
COc1ccccc1CN1CC2(CCN(S(C)(=O)=O)CC2)C1	.	3.6%	i	i	4.1%	-0.9%
CCCNC(=O)C1CCN(c2nc(C)cc(C)n2)CC1	>57	-14.8%	i	i	31.6µM*	1.7%
CC1CCN(Cc2c(C#N)c3ccccc3n2C)CC1	>57	-14.0%	i	?	?	1.1%
O=S(=O)(c1ccc2c(c1)OCCO2)N1CCN(c2nc3ccccc3s2)CC1	>57	2.9%	i	i	10.2%	-0.5%
CCOC(=O)CCn1nc(-c2ccccc2)cc1N	>57	6.2%	?	?	2.7%	0.3%
CCCn1c(C)nc2c(NCCCCN3CCCC3)nc(C)nc21	.	-1.0%	.	.	19.2%	-0.5%
COCCNC(=O)[C@H](C)/C=C(\c1cccnc1)C(NC(=O)OCc1ccccc1)c1ccc(C(=O)OC)cc1 (some centres undefined)	.	0.9%	.	.	-5.0%	-0.5%
COc1ccc(O[C@H]2C=C[C@@H](c3ccccc3)O[C@H]2COC(=O)CC/C(C)=N\OC[C@@H](C)[C@H](OCc2ccccc2)C(C)C)cc1	.	-0.7%[11.4 µM]	.	.	-4.6%[11.4 µM]	0.5%[11.5 µM]
CCOC(=O)C1CCN(C(=O)c2cn(CCOC)c(=O)c3c2c2ccccc2n3C)CC1	>57	25.1µM*	5.75e-07M*	6.18e-07M*	25.1µM*	0.1%
COc1ccc2[nH]c3c(=O)n(CCCCC(=O)NCCN4CCCC4)c(=S)[nH]c3c2c1	.	-27.9%	1.61e-08M*	1.72e-08M*	25.1µM*	-2.8%
Cc1ccsc1C1NC(=O)c2c(sc3c2CCCC3)N1 (centres undefined)	i	.	1.46e-08M*	1.93e-08M*	.	.
CO[C@H]1COC(=O)[C@H]2CCCN2C(=O)C/C=C\[C@@H](C)[C@H](OC)COC(=O)[C@@H](OCc2ccccc2)/C=C\[C@@H]1C	.	7.8%[11.4 µM]	.	.	2.4%[11.4 µM]	-2.2%[11.5 µM]
